# HT1080 IDH1KD tx = toxicity to HT-1080 IDH1 knockdown cells (counter line). HT-1080 IDH1 knockdown viability, ATP luminescence, 48 h. Potency, µM (series often up to 46.1 µM), inactives show top-dose activity, negative = toxicity, usual class: cytotoxic. hit rate 2% among 360,000. AID 686971;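 note: potency is the fitted concentration of half-maximal effect; 0% = DMSO wells and -100% = cell-free medium wells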
#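 IDH1KD HT-1080 cells, 750/well, RPMI + 5% FBS; compound pinned after 2 h settling; 48 h, 37 °C; CellTiter-Glo luminescence; % activity normalised to DMSO and no-cell wells; curves fitted, classed by r2 and efficacy.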
# DT40 TDP1 CPT = growth inhibition of DT40 Tdp1-/-;hTDP1 cells with camptothecin (screen for TDP1 inhibitors). hit rate 12% among 420,000. Potency, µM (series often up to 46.2 µM), without a hit: at the top dose activity change, negative = growth inhibition, most hits filed as inhibitors. chicken DT40 Tdp1-/-;hTDP1 cells + 20 nM CPT, ATP luminescence, 48 h; note: potency is the fitted concentration of half-maximal effect; nearly all actives have a fitted effect of over 55% in size
#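 Cell growth measured by CellTiter-Glo luminescence after a minimum 48 h, 37 C compound exposure with 20 nM CPT in Tdp1-knockout DT40 cells stably expressing hTDP1, seeded 400/well; qHTS titration format.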
# HT1080NT lethal = kills 2HG-producing HT-1080-NT fibrosarcoma cells; HT-1080-NT fibrosarcoma viability, CellTiter-Glo ATP luminescence, 48 h; Potency, µM (titrated, usually from 46.1 µM), for inactives: at the top dose activity, negative = less viability, usual class: cytotoxic; hit rate 1.6% among 360,000; AID 686970;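 note: NT is the 2HG producing partner of a matched IDH1 knockdown line; potency is the fitted concentration of half-maximal effect; 0% = DMSO-treated cells and -100% = media-only wells without cells; nearly all actives have a fitted effect of over 55% in size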
#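 HT-1080-NT fibrosarcoma cells (2HG-overproducing), 750 cells/well in RPMI with 5% FBS, dosed after 2 h and incubated 48 h at 37C. CellTiter-Glo luminescence normalized to DMSO and no-cell wells; concentration-response curves fitted and classed.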
# TDP1 cell noCPT = qHTS for Inhibitors of human tyrosyl-DNA phosphodiesterase 1 (TDP1): qHTS in cells in absence of CPT | DT40 Tdp1-/- hTDP1 cells, no CPT, ATP luminescence, 48 h | Potency, µM (doses to about 46.2 µM), inactives show at the highest dose activity change, negative = growth inhibition, actives largely listed as inhibitors | hit rate 15% among 420,000; note: potency is the fitted concentration of half-maximal effect; nearly all actives have a fitted effect of over 55% in size
#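 Compound effects on proliferation are scored in DT40 Tdp1-/-;hTDP1 cells in the absence of CPT. ATP levels (CellTiter-Glo luminescence) are recorded after a ≥48 hr, 37 °C incubation.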
# ALOX12 inh = ALOX12 (human) lipoxygenase inhibition | Potency, µM (titrated, usually from 108 µM), inactives show at the highest dose activity change, negative = inhibition, usual class: inhibitors | purified 12hLO, xylenol orange hydroperoxide absorbance | hit rate 1.1% among 580,000 | P18054; note: potency is the fitted concentration of half-maximal effect
# Target sequence (P18054 whole entry, looked up): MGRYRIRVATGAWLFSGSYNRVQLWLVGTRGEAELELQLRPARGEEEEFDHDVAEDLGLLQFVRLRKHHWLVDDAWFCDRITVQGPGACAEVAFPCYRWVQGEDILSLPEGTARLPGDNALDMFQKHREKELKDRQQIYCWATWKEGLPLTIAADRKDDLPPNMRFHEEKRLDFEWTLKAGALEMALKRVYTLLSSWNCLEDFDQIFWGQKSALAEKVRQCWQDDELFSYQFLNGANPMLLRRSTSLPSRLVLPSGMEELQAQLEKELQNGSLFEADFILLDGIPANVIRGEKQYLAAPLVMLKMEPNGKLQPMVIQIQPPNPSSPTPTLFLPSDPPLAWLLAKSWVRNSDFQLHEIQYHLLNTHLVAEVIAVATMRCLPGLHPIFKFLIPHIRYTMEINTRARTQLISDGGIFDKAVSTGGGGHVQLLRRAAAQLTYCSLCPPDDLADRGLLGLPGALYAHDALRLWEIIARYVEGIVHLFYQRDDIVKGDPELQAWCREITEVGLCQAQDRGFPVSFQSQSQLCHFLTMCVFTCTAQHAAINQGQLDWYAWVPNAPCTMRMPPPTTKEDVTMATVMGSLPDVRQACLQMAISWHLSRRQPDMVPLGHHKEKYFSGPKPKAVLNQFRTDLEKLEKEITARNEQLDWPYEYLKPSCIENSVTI
#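 Purified human 12hLO (150 nM final) in 25 mM Hepes, 0.01% Triton X-100, pH 7.0 was preincubated 15 min at room temperature with compound. Then 40 uM arachidonic acid was added, 30 min. Hydroperoxide was read by Fe-XO absorbance ratio 573/405 nm.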
# IL-1B inflam inh = blocks inflammasome-driven IL-1 beta release. activity change, % at 57.5 µM. AID 743279. THP-1 LPS/ATP IL-1B secretion, AlphaLISA, 16 h; active compounds read low. hit rate 4.7% among 360,000; in the data active = activity change below about -50%; inconclusive = mostly about -30% to -49%
#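 Secreted IL-1B measured by AlphaLISA bead assay after 16 h compound exposure of THP-1 cells; compounds (final up to 57.5 uM) added 1 h before LPS (250 ng/mL) and ATP (1.25 mM) stimulation; lower signal means less secretion.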
# An asterisk follows results filed as active; ? = inconclusive; . = not tested or not shown; ! = not active in a repeat; [ ] = remark or other dose. The full list was thinned out, with hits kept by preference. Unless noted, calls come from the whole dose curve; as a rule, active = well fitted curve in the direction sought with a large enough effect; inconclusive = small, poorly fitted or top-dose-only effect, or another doubt; inactive = no such curve, though single readings can be large; an effect the other way counts as inactive or inconclusive. Unless noted, % is set by controls: 0 for no effect and ±100 for the full control effect.
SMILES,HT1080 IDH1KD tx,DT40 TDP1 CPT,HT1080NT lethal,TDP1 cell noCPT,ALOX12 inh,IL-1B inflam inh
COc1ccc(NC(=O)CN2CCN(Cc3ccc(F)cc3)S2(=O)=O)cc1Cl,.,?,.,20.6µM*,-1.2%,.
O=C(NCC(c1ccc2c(c1)OCO2)N1CCOCC1)C(=O)Nc1cccc(Cl)c1 (configuration not stated),.,?,.,11.6µM*,-18.4%,.
CNCc1ccccc1Sc1cc(O)ccc1O,?,1.84µM*,?,3.66µM*,?,-100.0*
CN1C[C@H](NCc2nccn2C)CCC[C@@H](C(=O)NC2CCOCC2)CC1=O,.,.,.,.,6.1%[176 µM],.
CC(=O)c1cccc(-c2cnc3c(NC=O)cc(-c4ccccc4)cn23)c1,-6.5%,?,7.1%,20.6µM*,5.2%,103.0
Cc1ccc(NC(=O)Cn2c(=O)n(Cc3ccco3)c(=O)c3ccc(C(=O)NC4CCCC4)cc32)c(C)c1,.,16.4µM*,.,16.4µM*,0.0%,.
N#CC(C#N)=C(N)/C(C#N)=C/c1cc(O)c(O)c(O)c1,-26.0%,?,-25.8%,?,5.01µM*!,-6.8
COc1ccc(OCCC(=O)OCC(=O)Nc2cccc(S(=O)(=O)N3CCCCC3)c2)cc1,?,?,-10.6%,?,-0.3%,-95.7*
CCOC(=O)CNC(=O)C(Cc1ccccc1)NC(=O)OCc1ccccc1 (configuration not stated),-0.8%,?,-2.2%,?,-5.3%,-25.9
CCCc1cc2c(cc1N(C)S(=O)(=O)c1ccccc1)OCO2,-10.0%,3.66µM*,1.0%,3.66µM*,0.3%,-18.5
Cc1ncoc1C(=O)N1CCCC(C(=O)c2ccc(Oc3ccccc3)cc2)C1 (configuration not stated),7.4%,5.6%,6.4%,-10.3%,-3.3%,0.0
O=C(Nc1ccc(F)c(Cl)c1)C1CCN(c2ncnc3nc[nH]c23)CC1,.,.,.,.,-27.3%,.
CCOC(=O)C(c1ccccc1)C(Nc1ccc(Cl)c(Cl)c1)c1ccccn1 (configuration not stated),-22.4%,?,-29.9%,9.2µM*,-24.6%,41.2
CC(C)=CCNc1ncnc2c1ncn2[C@@H]1O[C@H](CO)[C@@H](O)[C@H]1O,.,.,.,.,7.3%,.
O=C(NCc1ccccc1F)C1CCN(C(=O)c2ncn3c2COC(c2ccc(F)cc2)C3)CC1 (configuration not stated),.,.,.,.,2.0%,.
CCC(C)c1ccc(NC(=O)C2CCCN(c3ncccn3)C2)cc1 (configuration not stated),?,20.6µM*,?,18.4µM*,0.0%,41.5
O=C([C@@H]1C[C@H](F)CN1C(=O)Nc1cccc(F)c1)N1CCOCC1,.,.,.,.,8.5%,.
CCC(C)Cn1cnc2c(Sc3c([N+](=O)[O-])ncn3C)nc(N)nc21 (configuration not stated),?,16.4µM*,?,23.1µM*,-17.8%,-55.9*
COc1ccc(CN(C)CC(=O)Nc2ccccc2C(F)(F)F)c(OC)c1,-1.9%,7.5%,0.2%,-28.7%,-5.7%,3.8
CC1CCCc2cc(OS(=O)(=O)C(F)(F)F)ccc2OC(=O)CC1 (configuration not stated),.,.,.,.,11.5%,.
CC(C(=O)NCc1cccnc1)c1ccc([N+](=O)[O-])cc1 (configuration not stated),-2.4%,-7.6%,2.0%,-6.0%,16.6%,13.2
Cc1cc(C)c2c(=O)n(CC(=O)Nc3ccc(Cl)cc3)sc2n1,?,4.11µM*,-18.5%,2.59µM*,1.26µM*,-9.5
COc1ccc(Cl)cc1N1C(=O)[C@@H]2C[C@H]1CN2Cc1nc2ccccc2nc1C,.,4.9%,.,-20.1%,-5.6%,.
CCc1ccc(NC(=O)c2ccc(F)c(S(=O)(=O)N(CC)c3ccccc3)c2)cc1,?,?,-24.0%,8.2µM*,-18.1%,18.5
N#CCN1C(=O)NC2(CCCc3sccc32)C1=O (configuration not stated),11.0%,1.4%,-3.7%,-3.0%,6.8%,5.6
SMILES,HT1080 IDH1KD tx,DT40 TDP1 CPT,HT1080NT lethal,TDP1 cell noCPT,ALOX12 inh,IL-1B inflam inh
O=c1c2cc(F)ccc2sn1-c1ccccc1,?,1.84µM*,?,2.06µM*,?,-2.1
O=C(CNS(=O)(=O)c1ccccc1)OCC(=O)c1ccc([N+](=O)[O-])cc1,-3.9%,20.6µM*,-4.5%,?,-13.8%,0.0
C/C(=N\NC(=O)c1ccncc1)c1ccc(N2CCOCC2)cc1,2.7%,-18.9%,-4.4%,-6.4%,-3.9%,-9.3
CN(Cc1ccccc1N1CCCC1)C(=O)c1cc2cc(Cl)ccc2o1,-0.7%,11.6µM*,-0.2%[9.24 µM],-15.1%,136.1%,16.7
Cc1ccc(C(=O)N2CCN(c3cc4c(cc3[N+](=O)[O-])n(C)c(=O)n4C)CC2)cc1,-2.2%,?,-10.4%,?,-2.9%,-4.4
Cc1cccc(-c2nnn3c2nc(NCc2ccc4c(c2)OCO4)c2ccccc23)c1,.,23.1µM*,.,?,?,.
Cc1cccc(-c2noc(-c3ccc(N4CCCC4)c([N+](=O)[O-])c3)n2)c1,.,-20.8%,.,?,-6.7%,.
CC(C)N1CC2(CC(c3ccccc3F)=NO2)CN1C(=O)c1ccco1 (configuration not stated),9.3%,-2.2%,13.7%,-8.9%,0.0%,14.1
COc1ccccc1C1CCN(C(=O)c2ccccc2)CC1,3.7%,-27.5%,4.2%,?,8.4%,-16.1
COc1ccc(C2(C)NC(=O)N(CC(=O)NC(C)c3ccc(CC(C)C)cc3)C2=O)cc1 (configuration not stated),-1.2%,?,-3.0%,?,8.9%,-20.6
CCCCOc1ccccc1C1CC(=O)Nc2cc(C)c(C)cc21 (configuration not stated),.,14.6µM*,.,18.4µM*,4.5%,.
COc1ccc(CC(=O)N[C@@H]2CN(Cc3ccccc3)C[C@H]2CO)cc1,.,.,.,.,-2.7%,.
O=C(Nc1ccc(Cl)cc1)N1CCC(CN2CCCC2)CC1,.,-6.6%,.,-16.8%,-20.3%,.
O=[N+]([O-])c1ccc(S(=O)(=O)Nc2nc3ccccc3nc2Nc2ccccc2)cc1,0.0%,3.26µM*,5.9%,2.91µM*,-0.3%,-73.0*
